Test results published in the supplement of paper PMC13380429.

Tested on: Vero E6 infected with SARS-CoV-2
Experiment: inhibition of SARS-CoV-2 cytopathic effect; higher = more antiviral protection, active = above 15
Conditions: 48 h

Measured: inhibition of SARS-CoV-2 cytopathic effect

CO[C@H]1CC[C@H](N2C(=O)CNc3ncc(-c4ccc(C(C)(C)O)nc4)nc32)CC1
inactive: 1 nM 0.96% | 8.33 nM -0.05% | 100 nM 0.58% | 833.33 nM -3.48% | 10000 nM -14.6%

CCOP(=S)(OCC)Oc1cc(C)nc(C(C)C)n1 [dimpylate]
inactive: 1 nM 1.47% | 8.33 nM -0.54% | 100 nM 2.07% | 833.33 nM 1.11% | 10000 nM -3.47%

O=C(O)c1ccccc1C(=O)Nc1ccc(-c2ccccc2)cc1 [kartogenin]
inactive: 1 nM 3.34% | 8.33 nM 2.53% | 100 nM 0.87% | 833.33 nM 1.12% | 10000 nM 1.02%

CC(C)C[C@@H](C(=O)N[C@H](C(=O)OC1CCCC1)c1ccccc1)[C@H](O)C(=O)NO [tosedostat]
inactive: 1 nM 3.34% | 8.33 nM 6.05% | 100 nM -1.49% | 833.33 nM 3.93% | 10000 nM 4.94%

CCN(CC)C(=O)c1ccc(C2=CC3(CCNCC3)Oc3cccc(O)c32)cc1
inactive: 1 nM -0.93% | 8.33 nM -0.47% | 100 nM -4.19% | 833.33 nM -2.26% | 10000 nM -2.32%

Cc1ccc(=O)n(-c2ccc(O)cc2)c1
inactive: 1 nM -3.24% | 8.33 nM -0.95% | 100 nM 1.12% | 833.33 nM 2.81% | 10000 nM 1.12%

CC(C)(O)C(Cl)(Cl)Cl [chlorobutanol]
inactive: 1 nM 0.34% | 8.33 nM 1.76% | 100 nM 0.44% | 833.33 nM 1.86% | 10000 nM -2.07%
